According to PubChem BioAssay:
Active and inactive are the calls of the source.

What was measured:
[1] = system: Plasmodium falciparum Sir2 (PF13_0152, Sir2A); assay: Plasmodium falciparum Sir2A binding compounds – biochemical, small-molecule microarray, 635 nm fluorescence, primary screen (AID 1098); conditions: fluorescence 635 nm, higher = more signal;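 also: score merges spot fluorescence intensity with its signal-to-noise ratio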
[2] = probe aDKK1 binding to arrayed compounds – biochemical, biotinylated probe, 635/667 nm fluorescence, primary screen (AID 1099); conditions: small-molecule microarray, higher = more signal;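 also: score merges 667nm spot fluorescence with signal to noise across triplicate slides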
[3] = probe aCHRDL2 binding to arrayed compounds – biochemical, biotinylated probe, 635/667 nm fluorescence, primary screen (AID 1100); conditions: small-molecule microarray, higher = more signal
[4] = change in splice reporter luminescence, either direction, cell-based, HEK293, spliceosome inhibition project, primary screen (AID 1101); conditions: HEK293 splicing luciferase reporter, 24 h, higher = more signal, called active from +8 up or from −8 down;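 also: HEK293 cells carrying a splicing-competent luciferase reporter gene; test concentration not given here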
[5] = biological target: Fibroblast growth factor 10 (Homo sapiens) (UniProt O15520); assay: compounds binding fibroblast growth factor 10 – biochemical, small-molecule microarray, 635 nm fluorescence, primary screen (AID 1102); conditions: FGF10 binding, fluorescence 635 nm, higher = more signal
Sequence of Fibroblast growth factor 10 (Homo sapiens) (O15520 whole entry, looked up): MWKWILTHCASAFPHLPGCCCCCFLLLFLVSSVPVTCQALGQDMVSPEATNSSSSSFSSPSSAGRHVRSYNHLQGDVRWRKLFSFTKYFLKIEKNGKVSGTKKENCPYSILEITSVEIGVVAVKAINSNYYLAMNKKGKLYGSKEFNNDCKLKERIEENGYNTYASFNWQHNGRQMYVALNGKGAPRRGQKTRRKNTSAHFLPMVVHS

[6] = system: glycogen synthase kinase-3 (GSK3A per assay name; protocol says GSK3B); assay: compounds binding glycogen synthase kinase-3 – biochemical, small-molecule microarray, 635 nm fluorescence, GSK3A, primary screen (AID 1103); conditions: fluorescence 635 nm, higher = more signal; also: the record names both GSK3A and GSK3B
[7] = biological target: Epidermal growth factor receptor (Homo sapiens) (UniProt P00533); assay: compounds binding epidermal growth factor receptor – biochemical, small-molecule microarray, 635 nm fluorescence, primary screen (AID 1104); conditions: EGFR binding, higher = more signal;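 also: score merges 667 nm emission intensity with spot signal to noise over triplicate slides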
Sequence of Epidermal growth factor receptor (Homo sapiens) (P00533 whole entry, looked up): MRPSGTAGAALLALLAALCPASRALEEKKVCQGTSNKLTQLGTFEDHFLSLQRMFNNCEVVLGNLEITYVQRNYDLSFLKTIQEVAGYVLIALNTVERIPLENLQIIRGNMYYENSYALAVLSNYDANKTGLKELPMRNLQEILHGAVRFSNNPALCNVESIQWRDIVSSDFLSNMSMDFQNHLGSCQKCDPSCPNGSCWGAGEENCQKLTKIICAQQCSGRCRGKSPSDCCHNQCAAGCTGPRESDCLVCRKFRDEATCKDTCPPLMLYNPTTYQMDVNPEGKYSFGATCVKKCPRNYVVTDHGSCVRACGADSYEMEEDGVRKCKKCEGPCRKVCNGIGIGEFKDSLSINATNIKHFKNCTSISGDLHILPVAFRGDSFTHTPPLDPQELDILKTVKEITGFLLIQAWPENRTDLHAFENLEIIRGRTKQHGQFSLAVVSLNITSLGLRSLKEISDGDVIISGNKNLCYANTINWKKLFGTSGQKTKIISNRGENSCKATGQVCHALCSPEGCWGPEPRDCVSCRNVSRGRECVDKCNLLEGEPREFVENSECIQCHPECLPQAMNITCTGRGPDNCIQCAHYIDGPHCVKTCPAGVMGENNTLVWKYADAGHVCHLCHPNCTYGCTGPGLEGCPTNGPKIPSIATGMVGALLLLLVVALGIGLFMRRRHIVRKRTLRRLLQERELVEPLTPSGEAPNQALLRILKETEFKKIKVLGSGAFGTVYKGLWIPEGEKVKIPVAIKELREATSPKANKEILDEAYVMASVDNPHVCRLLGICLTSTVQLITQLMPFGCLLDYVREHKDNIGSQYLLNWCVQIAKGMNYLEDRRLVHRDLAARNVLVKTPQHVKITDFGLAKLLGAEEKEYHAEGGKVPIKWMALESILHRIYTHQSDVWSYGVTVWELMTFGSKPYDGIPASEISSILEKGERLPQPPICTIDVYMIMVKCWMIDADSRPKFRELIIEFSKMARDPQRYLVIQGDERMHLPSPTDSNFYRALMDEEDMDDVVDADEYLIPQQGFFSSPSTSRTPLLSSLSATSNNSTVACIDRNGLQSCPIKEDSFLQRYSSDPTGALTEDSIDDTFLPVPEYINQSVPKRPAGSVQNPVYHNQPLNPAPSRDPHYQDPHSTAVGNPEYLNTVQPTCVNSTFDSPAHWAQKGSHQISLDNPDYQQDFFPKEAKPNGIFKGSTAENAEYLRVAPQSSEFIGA

[8] = biological target: Follistatin-related protein 3 (Homo sapiens) (UniProt O95633); assay: compounds binding follistatin-related protein 3 – biochemical, small-molecule microarray, 635 nm fluorescence, primary screen (AID 1105); conditions: FSTL3 binding, higher = more signal;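 also: score merges emission near 667 nm and signal to noise per printed spot across three slides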
Sequence of Follistatin-related protein 3 (Homo sapiens) (O95633 whole entry, looked up): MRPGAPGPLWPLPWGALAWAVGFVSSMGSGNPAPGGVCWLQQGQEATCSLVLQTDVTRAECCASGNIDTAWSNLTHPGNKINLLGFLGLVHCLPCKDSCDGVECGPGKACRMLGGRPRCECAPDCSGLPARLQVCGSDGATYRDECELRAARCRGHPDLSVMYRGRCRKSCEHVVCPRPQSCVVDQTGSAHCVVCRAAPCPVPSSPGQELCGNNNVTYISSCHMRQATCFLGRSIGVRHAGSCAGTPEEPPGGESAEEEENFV

[9] = biological target: Dickkopf-related protein 1 (Homo sapiens) (UniProt O94907); assay: small molecules binding DKK1 protein – biochemical, small-molecule microarray, 635 nm fluorescence scan, primary screen (AID 1106); conditions: higher = more signal;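 also: score merges emission near 667 nm with signal to noise over three replicate slides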
Sequence of Dickkopf-related protein 1 (Homo sapiens) (O94907 whole entry, looked up): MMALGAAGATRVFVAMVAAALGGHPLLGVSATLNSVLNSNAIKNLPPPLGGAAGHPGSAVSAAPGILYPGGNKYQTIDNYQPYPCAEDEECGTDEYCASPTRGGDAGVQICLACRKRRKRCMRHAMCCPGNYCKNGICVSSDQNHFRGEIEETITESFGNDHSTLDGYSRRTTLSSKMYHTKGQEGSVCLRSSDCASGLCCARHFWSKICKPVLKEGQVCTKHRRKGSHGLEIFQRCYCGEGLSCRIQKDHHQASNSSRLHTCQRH

[10] = system: Inhibin beta A chain (activin A); assay: small molecules binding activin A – biochemical, small-molecule microarray, 635 nm fluorescence scan, primary screen (AID 1107); conditions: INHBA, higher = more signal;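 also: mouse activin A protein probed at 4.33 µg/mL on printed slides; score merges bound-protein fluorescence near 667 nm with spot signal-to-noise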
[11] = system: Human papillomavirus type 1a protein E7 (residues 44-93); assay: small molecules binding HPV E7 44-93 – biochemical, small-molecule microarray, residues 44-93, 635 nm fluorescence, primary screen (AID 1108); conditions: fluorescence 635 nm, higher = more signal;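 also: E7 fragment applied at 1 µg/mL in TBST for 1 h at 4 C; score combines spot fluorescence with its signal to noise ratio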
[12] = hepatitis C replication reporter changes, two-sided – Huh7 cells, luciferase reporter, HCV replication inhibitor project, primary screen (AID 1109); conditions: Huh7 HCV replicon luciferase reporter, 48 h; higher = more signal;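 also: huh7 hepatoma cells harbouring a luciferase neomycin HCV replicon reporter; luciferase luminescence as measure of HCV replicon replication; test concentration not given here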
[13] = biological target: Left-right determination factor 2 (Homo sapiens) (UniProt O00292); assay: small molecules binding LEFTY2 protein – biochemical, small-molecule microarray, 635 nm fluorescence scan, primary screen (AID 1110); conditions: higher = more signal
Sequence of Left-right determination factor 2 (Homo sapiens) (O00292 whole entry, looked up): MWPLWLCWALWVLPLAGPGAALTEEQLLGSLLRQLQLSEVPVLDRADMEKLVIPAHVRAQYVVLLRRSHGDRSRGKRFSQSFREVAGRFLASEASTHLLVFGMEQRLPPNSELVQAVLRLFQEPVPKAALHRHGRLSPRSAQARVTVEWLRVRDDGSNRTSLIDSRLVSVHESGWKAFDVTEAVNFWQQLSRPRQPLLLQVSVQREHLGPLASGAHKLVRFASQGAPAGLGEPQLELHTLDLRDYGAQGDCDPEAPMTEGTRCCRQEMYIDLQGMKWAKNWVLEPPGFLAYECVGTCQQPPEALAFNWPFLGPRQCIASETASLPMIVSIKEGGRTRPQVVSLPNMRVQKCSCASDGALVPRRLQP

[14] = biological target: Calmodulin-1 (Homo sapiens) (UniProt P0DP23); assay: small molecules binding calmodulin-1 with EGTA – biochemical, small-molecule microarray, Cy5-labelled CALM1, profiling panel (AID 1111); conditions: Cy5-CALM1 binding fluorescence, higher = more signal;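 also: labelled calmodulin applied in Tris saline Tween buffer holding calcium plus EGTA and DTT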
[15] = biological target: Calmodulin-1 (Homo sapiens) (UniProt P0DP23); assay: small molecules binding Ca-loaded calmodulin-1 – biochemical, small-molecule microarray, Cy5-labelled CALM1, plus calcium, artefact control for SMM control-protein annotation, profiling panel (AID 1112); conditions: Cy5-CALM1 binding fluorescence, higher = more signal;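 also: score merges spot fluorescence with signal to noise from triplicate slides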
[16] = probe aWnt5a binding to arrayed compounds – biochemical, biotinylated probe, 635/667 nm fluorescence, primary screen (AID 1113); conditions: small-molecule microarray, higher = more signal;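 also: score merges 667 nm fluorescence intensity with signal-to-noise per printed feature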
[17] = probe aShh binding to arrayed compounds – biochemical, biotinylated probe, 635/667 nm fluorescence, primary screen (AID 1114); conditions: small-molecule microarray, higher = more signal;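 also: probe is biotin-labelled aShh protein from a stem cell growth factor screen; measures binding of labelled protein to compounds printed on the slide; score merges feature fluorescence at 667 nm with signal-to-noise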
[18] = probe aNog binding to arrayed compounds – biochemical, biotinylated probe, 635/667 nm fluorescence, primary screen (AID 1115); conditions: small-molecule microarray, higher = more signal;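 also: probe is biotinylated aNog protein used at 0.15 µg/mL for 1 h at 4 C; z-score combines 667 nm fluorescence of each spot with its signal to noise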
[19] = biological target: Torsin-1A-interacting protein 1 (Homo sapiens) (UniProt Q5JTV8); assay: compound microarray binding of lysate hLAP1 – cell lysate, small-molecule microarray, COS7 lysate, 635/667 nm fluorescence, primary screen (AID 1116); conditions: 635 nm fluorescence, higher = more signal
Sequence of Torsin-1A-interacting protein 1 (Homo sapiens) (Q5JTV8 whole entry, looked up): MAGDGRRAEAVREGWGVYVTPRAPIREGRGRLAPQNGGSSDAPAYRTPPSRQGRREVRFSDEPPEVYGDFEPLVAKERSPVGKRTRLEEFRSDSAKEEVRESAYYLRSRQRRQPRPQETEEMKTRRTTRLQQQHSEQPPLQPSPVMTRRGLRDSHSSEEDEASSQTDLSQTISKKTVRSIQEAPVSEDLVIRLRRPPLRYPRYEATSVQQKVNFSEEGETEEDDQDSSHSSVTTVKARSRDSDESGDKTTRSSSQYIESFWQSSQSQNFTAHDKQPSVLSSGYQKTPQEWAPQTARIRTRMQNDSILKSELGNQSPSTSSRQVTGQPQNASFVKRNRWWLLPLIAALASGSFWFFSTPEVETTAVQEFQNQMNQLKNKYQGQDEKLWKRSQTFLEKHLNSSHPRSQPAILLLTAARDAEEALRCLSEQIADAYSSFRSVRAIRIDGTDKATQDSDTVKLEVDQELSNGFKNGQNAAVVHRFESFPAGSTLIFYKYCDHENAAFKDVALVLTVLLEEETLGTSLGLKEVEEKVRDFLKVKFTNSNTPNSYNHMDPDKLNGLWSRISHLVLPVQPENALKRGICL

[20] = biological target: Alpha-bungarotoxin (Bungarus multicinctus) (UniProt P60615); assay: compounds binding labelled alpha-BTX control protein – biochemical, small-molecule microarray, Alexa647 label, 635/667 nm fluorescence, artefact control for SMM control protein annotation, profiling panel (AID 1117); conditions: alpha-BTX-A647 binding fluorescence, higher = more signal
Sequence of Alpha-bungarotoxin (Bungarus multicinctus) (P60615 whole entry, looked up): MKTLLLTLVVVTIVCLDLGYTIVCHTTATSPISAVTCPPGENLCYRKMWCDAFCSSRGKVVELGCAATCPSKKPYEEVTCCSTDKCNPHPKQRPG

| SMILES | composite z-score [1] | composite z-score [2] | composite z-score [3] | z-score [4] | composite z-score [5] | composite z-score [6] | composite z-score [7] | composite z-score [8] | composite z-score [9] | composite z-score [10] | composite z-score [11] | z-score [12] | composite z-score [13] | composite z-score [14] | composite z-score [15] | composite z-score [16] | composite z-score [17] | composite z-score [18] | composite z-score [19] | composite z-score [20] |
| --- | --- | --- | --- | --- | --- | --- | --- | --- | --- | --- | --- | --- | --- | --- | --- | --- | --- | --- | --- | --- |
| CC(=O)OC[C@H]1O[C@@H](ON=C(C)CCN2CCCc3nc(C)c(C)cc32)[C@H](OC(C)=O)[C@@H](OC(C)=O)[C@@H]1OC(C)=O | 0.541 | -0.132 | -0.638 | -0.548 (inactive) | 1.03 | 1.29 | 0.804 | 1.26 | 0.855 | -0.263 | 1.38 | -1.14 | 0.737 | 0.113 | -0.743 | -0.117 | -0.167 | 0.0401 | 0.466 | 0.0927 |
| COC(=O)CC=C[C@@H](C)[C@@H](C=NOCC[C@@H]1C=C[C@H](OC(C)=O)[C@@H](COC(C)=O)O1)NS(=O)(=O)c1ccc(C)cc1 | 0.133 | -0.322 | -0.331 | -0.43 (inactive) | -0.183 | 0.328 | 0.736 | 0.0237 | 0.316 | 0.46 | -0.0642 | -1.45 | 0.851 | -0.879 | -1.47 | -0.0519 | 0.0141 | -0.429 | 0.164 | -0.0729 |
| COC(=O)[C@@H]1CC[C@H](C)[C@@H](c2ccc(C)cc2)N1C(=O)c1ccc(C=NO[C@@H](C)c2cn([C@H](CO)Cc3ccccc3)nn2)cc1 | 1.03 | -0.0212 | -0.925 | -0.746 (inactive) | 1.09 | 1.16 | 0.797 | 1.17 | 1.22 | -0.116 | 1.3 | -2.25 | 0.785 | -0.0062 | -0.388 | 0.116 | -0.0146 | -0.0554 | 0.641 | 0.51 |
| CC(C)CON=C1C[C@@H](O)[C@@H](O)[C@@H]2[C@@H]3C(=O)N(c4cccc(Oc5ccccc5)c4)C(=O)[C@@H]3CC[C@@H]12 | 1.13 | -0.277 | -0.446 | -1.24 (inactive) | 0.746 | 0.789 | 0.368 | 0.348 | 0.195 | -0.163 | 1.35 | 0.251 | 0.374 | 1.05 | -0.426 | 0.0215 | -0.221 | -0.158 | 1.06 | 0.538 |
| CO[C@H]1COC(=O)CC=C[C@@H](C)[C@H](NS(=O)(=O)c2ccc(C)cc2)COC(=O)CCC[C@@H]1C | 0.684 | -0.233 | -0.689 | -0.679 (inactive) | 0.366 | 0.22 | 0.484 | 1.04 | 1.53 | 0.9 | 0.106 | -2.24 | 0.8 | -0.789 | -1.3 | -0.154 | -0.188 | -0.321 | 0.784 | 0.493 |
| CCOC(=O)[C@H](Cc1ccccc1)NC(=O)CCC1CC(OC(=O)NCCc2ccc(F)cc2)CC2(CCCC(COC(=O)NCc3ccccc3)O2)O1 (stereo not given in full) | 0.857 | -0.208 | -0.614 | 0.207 (inactive) | 1.16 | 0.572 | 0.33 | 0.76 | 0.529 | 0.0158 | 1.29 | -0.929 | 0.829 | 0.774 | -0.129 | -0.157 | 1.15 | -0.118 | 0.601 | 0.154 |
| COC(=O)CC=C[C@@H](C)[C@@H](C=NO[C@@H]1O[C@H](COC(C)=O)[C@@H](OC(C)=O)[C@H](OC(C)=O)[C@H]1OC(C)=O)NS(=O)(=O)c1ccc(C)cc1 | -0.119 | -0.268 | -0.645 | -0.15 (inactive) | 0.626 | -0.448 | 0.504 | -0.212 | 0.833 | -1.58 | -0.296 | -0.594 | 0.599 | -0.881 | -1.69 | -0.124 | -0.221 | -0.158 | -0.441 | -1 |
| CCOC(=O)NN=C1C[C@@H](O)[C@@H](O)[C@@H]2[C@@H]3C(=O)N([C@@H](C)c4ccccc4)C(=O)[C@@H]3CC[C@@H]12 | 0.799 | -0.315 | -0.677 | 1.31 (inactive) | 0.725 | 1.12 | 1.09 | 1.34 | 0.867 | 1.43 | 0.207 | 0.0672 | 0.937 | -0.762 | -2.03 | -0.191 | -0.476 | -0.12 | 1.41 | -0.778 |
| CCOC(=O)[C@H](Cc1ccccc1)NC(=O)CCC1CC(OC(=O)NCCc2ccc(F)cc2)CC2(CCCC(COC(=O)NCC3CCCCC3)O2)O1 (stereo not given in full) | 0.711 | -0.184 | -0.761 | -0.308 (inactive) | 1.03 | 1.24 | 0.53 | 1.2 | 1.33 | 0.0408 | 1.38 | -0.019 | 1.03 | 0.325 | -0.207 | -0.232 | -0.2 | -0.273 | 0.237 | 0.289 |
| Cc1cc2c(c(=O)o1)[C@@H](O)[C@H]1O[C@H]1C2=O | 0.338 | -0.145 | -0.699 | -0.533 (inactive) | 0.436 | 0.231 | 0.287 | 0.522 | 0.585 | 0.0545 | -0.0158 | 0.73 | 0.384 | -0.374 | -0.876 | -0.154 | -0.243 | -0.265 | 0.27 | 0.56 |
| COC(=O)[C@H](C)NC(=O)CCC1CC(OC(=O)NCc2cccc3ccccc23)CC2(CCCC(COC(=O)NCC(c3ccccc3)c3ccccc3)O2)O1 (stereo not given in full) | 0.208 | -0.0014 | -0.523 | 0.026 (inactive) | 0.715 | 1.27 | 0.702 | 0.601 | 0.386 | -0.396 | 1.32 | -0.977 | 0.889 | -0.0132 | -0.265 | -0.0185 | -0.273 | -0.0157 | 0.345 | 0.0226 |
